From PubChem BioAssay
Epigenetic reg = Quantitative High-Throughput Screen for Regulators of Epigenetic Control; murine LDR cells, GFP reporter derepression, 30 h; Potency, µM (titrated, usually from 53.9 µM), inactives show at the top dose GFP activation, actives largely listed as activators; 280,000 tested, 0.2% active; AID 1865, 2009; also: % of control where 0% means no effect; nearly all actives have a fitted effect of over 60% in size
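Murine LDR cells carrying a silenced, genomically integrated CMV-driven GFP reporter were exposed to compound for 30 hours at 37 C. After PBS washes, GFP-positive cells (20–120 um objects) were counted by laser-scanning microplate cytometry.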
PINK1 modulator = A Quantitative High throughput Screen to Identify Chemical Modulators of PINK1 Expression | PINK1 immunofluorescence, high-content cytometry, 24 h | Potency, µM (top dose mostly 76.6 µM), without a hit: at the top dose activation (PINK1 increase), hits mostly activators | 410,000 tested, 0.2% active | AID 624263, 2012; active = well fitted activation curve with a large enough effect; inconclusive = small, poorly fitted or top-dose-only effect; cell line not stated here; also: % of control where 0% means no effect; nearly all actives have a fitted effect of over 65% in size
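Cells are seeded, rested 12 hours, then given compound at five concentrations or DMSO for 24 hours. After fixation, blocking and antibody staining, PINK1 amount and mitochondrial localization are scored; CCCP serves as control.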
ClpP mod = qHTS Assay for Activators of ClpP; ATP-dependent Clp protease proteolytic subunit (Bacillus subtilis (strain 168)), P80244; purified B. subtilis ClpP, FRET peptide cleavage, 20 min; Potency, µM (top dose mostly 57.5 µM), for the others: top-dose activity change, negative = active; 340,000 tested, 1.9% active; active = well fitted falling curve with a large enough effect; inconclusive = small, poorly fitted or top-dose-only effect; inactive = no such curve, though single readings can be large or run the other way; also: the source files actives as falling curves though it sought activators and does not explain the sign; nearly all actives have a fitted effect of over 65% in size
Target sequence (P80244 whole entry, looked up): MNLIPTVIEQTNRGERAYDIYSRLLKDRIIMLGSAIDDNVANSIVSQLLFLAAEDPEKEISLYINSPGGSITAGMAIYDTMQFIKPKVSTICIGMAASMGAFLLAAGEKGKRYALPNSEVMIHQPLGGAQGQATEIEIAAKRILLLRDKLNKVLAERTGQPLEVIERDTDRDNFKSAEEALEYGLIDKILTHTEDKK
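Buffer: 100 mM Tris/HCl pH8, 100 mM KCl, 0.05% low protease BSA, 2.5% glycerol, 0.01% Tween-20. ClpP 10 microg/mL final; 20 min RT; delta FRET normalized to ADEP and DMSO controls.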
RORg inh = qHTS for inhibitors of ROR gamma transcriptional activity | Nuclear receptor ROR-gamma (Mus musculus), P51450 | Drosophila S2 Gal4-RORgamma UAS-luciferase reporter, 20 h | Potency, µM (doses to about 53.6 µM), for the others: at the top dose activity change, negative = inhibition, most hits filed as inhibitors | 310,000 tested, 5.4% active; also: % is scaled to controls: 0 for no effect and ±100 for the full control effect; nearly all actives have a fitted effect of over 60% in size
Target sequence (P51450 whole entry, looked up, the tested form may be a part): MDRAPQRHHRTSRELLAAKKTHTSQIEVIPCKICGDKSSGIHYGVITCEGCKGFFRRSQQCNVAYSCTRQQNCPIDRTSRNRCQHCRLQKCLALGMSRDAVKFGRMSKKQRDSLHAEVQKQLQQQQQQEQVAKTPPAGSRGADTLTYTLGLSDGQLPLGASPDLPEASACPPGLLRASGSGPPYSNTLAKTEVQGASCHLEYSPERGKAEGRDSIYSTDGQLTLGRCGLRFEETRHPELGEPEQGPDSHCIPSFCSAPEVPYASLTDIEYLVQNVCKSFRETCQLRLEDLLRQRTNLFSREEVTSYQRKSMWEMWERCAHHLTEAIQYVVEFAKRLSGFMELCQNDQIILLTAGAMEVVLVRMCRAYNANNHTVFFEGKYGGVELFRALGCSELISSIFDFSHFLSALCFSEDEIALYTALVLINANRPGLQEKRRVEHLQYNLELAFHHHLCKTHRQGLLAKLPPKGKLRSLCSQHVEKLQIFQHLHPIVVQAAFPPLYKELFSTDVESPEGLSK
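Drosophila Schneider cells stably carrying a metallothionein-driven Gal4 DBD–ROR gamma fusion and a UAS-Photinus luciferase reporter were exposed to compound for 1 hr, then induced with copper sulfate (700 uM final) for 20 hr at ambient temperature before luminescence reading.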
Sfp inh = qHTS Assay for Inhibitors of Bacillus subtilis Sfp phosphopantetheinyl transferase (PPTase); Biochemical Sfp PPTase activity, qHTS; Potency, µM, for inactives: largest response in the series, negative = inhibition, hits mostly inhibitors; 310,000 tested, 3.5% active; AID 1490, 2009;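 also: the enzyme is Sfp with the accession as filed and its product quenches rhodamine fluorescence; 0% = enzyme reaction without inhibitor and -100% = no enzyme wells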
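Reaction rates are the 30-min fluorescence difference (ex 525, em 598 nm) in wells containing 15 nM Sfp, 5 uM rhodamine-CoA and 12.5 uM BHQ-2-YbbR at pH 7.6 with 10 mM MgCl2.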
VP16 counter = VP16 counterscreen qHTS for inhibitors of ROR gamma transcriptional activity; 310,000 tested, 3.5% active; Drosophila S2 Gal4-VP16 UAS-luciferase, luminescence, 20 h; Potency, µM (series often up to 53.6 µM), without a hit: at the highest dose activity, negative = inhibition, actives largely listed as inhibitors;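 also: Gal4-VP16 expression switched on by copper sulfate through the metallothionein promoter; % is scaled to controls: 0 for no effect and ±100 for the full control effect; nearly all actives have a fitted effect of over 50% in size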
Starred values were filed as active, the others as inactive; ? = inconclusive; / = not tested or not shown; [ ] = another dose, or the depositor's remark. An excerpt weighted towards active compounds, which were near 8.1% of everything screened. Unless noted, calls follow the shape of the dose curve; as a rule, active = well fitted curve in the direction sought with a large enough effect; inconclusive = small, poorly fitted or top-dose-only effect, or another doubt; inactive = no such curve, though single readings can be large; an effect the other way counts as inactive or inconclusive. Potency is read from the fitted curve at half-maximal effect.

SMILES	Epigenetic reg	PINK1 modulator	ClpP mod	RORg inh	Sfp inh	VP16 counter
O=C(O)c1ccc(NC(=S)Nc2ccccc2)cc1	1%	0%	-4%	-38%	50µM*	29%
Cc1cccc(-c2cccc(C(=O)N3CCc4c(cnc(C)c4CNC(=O)c4cncs4)C3)c2)c1	/	10%	/	/	/	/
O=C(NCc1ccc2c(c1)CCN2C(=O)c1ccncc1)c1ccc(Cl)cc1	-1%	0%	0%	/	/	/
C/C(CCc1ccc2c(c1)OCO2)=N\NC(=S)NC(C)C	?	-1%	2%	2.2µM*	10%	4.5µM*
Cc1ccc(/C=N/NC(=O)c2nnn(-c3nonc3N)c2CNc2ccccc2)cc1	/	0%	1%	-36%	16%	-11%
CN1CCN(c2ccc(NC(=O)c3ccc(-c4ccc(Cl)cc4)o3)cc2)CC1	/	3%	4%	-45%	-23%	?
CCOc1ccccc1C1Nc2ccccc2-c2nnc(SCc3ccccc3)nc2O1 (centres undefined)	1%	-1%	-3%	/	/	/
CCOC(=O)CSc1nc2ccccc2c(=O)n1CCN1CCOCC1	-1%	-2%[38.3 µM]	0%	-21%	15%	-15%
CC1CCC/C(=N\NC(=S)NCc2ccccc2)C1 (centres undefined)	0%	1%	-2%	11µM*	-21%	?
COc1cc(Cl)c(S(=O)(=O)NCc2ccccn2)cc1Cl	2%	17%[38.3 µM]	0%	11µM*	-7%	-10%
COCCOC(=O)c1sc2nc[nH]c(=O)c2c1C	-1%	-4%	/	4%	12%	-2%
Cc1ccc(-n2ncc3c(NNC(=O)c4cccs4)ncnc32)cc1	-1%	-1%	/	1.3µM*	15%	10µM*
COCCn1c(/C=C/c2ccccc2)nc2ccccc21	1%	0%	/	11µM*	8%	?
N/C(COc1ccc(F)cc1)=N\NC(=O)c1cccnc1Oc1ccccc1	1%	-1%	0%	2.5µM*	12%	4.5µM*
Cc1ccccc1NC(=O)NCC1CCCO1 (centres undefined)	-1%	-1%	28µM*	-7%	2%	7%
Cc1cc(C)c(S(=O)(=O)/N=C2/C=C(SCC(=O)O)C(=O)c3ccccc32)cc1C	0%	13%	/	-18%	22µM*	?
O=C(/C=C/c1ccco1)Oc1cccc2cccnc12	?	1%	1%	1.4µM*	-22%	4.5µM*
Cc1ccc(CNC(=O)CSc2nc3c(sc4ccccc43)c(=O)n2CCCOC(C)C)cc1	4%	-1%	-4%	/	/	/
O=C1CN(C(=O)COc2ccc(Cl)cc2)C(c2ccc(F)cc2)c2cc(Cl)ccc2N1 (centres undefined)	-2%	-1%	0%	/	/	/
O=C(c1ccc2c(c1)OCO2)N1CCOc2ccc(CN3CCC(Oc4cccnc4)CC3)cc2C1	/	-1%	/	/	/	/
O=C(COc1ccc(F)cc1)Nc1ccc(S(=O)(=O)N(Cc2ccccc2)c2ccccc2)cc1	2%	4%	1%	/	/	/
CC(C)CC(=O)NC(=S)Nc1ccccc1N1CCCC1	0%	2%	-1%	4µM*	5%	11µM*
CC(=O)Oc1ccc(N(C(C)=O)S(=O)(=O)c2ccccc2)c2ccccc12	/	0%	-2%	/	/	/
N#C/C(=C\c1sc(N2CCOCC2)nc1-c1ccccc1)C(=O)Nc1cccc2ccccc12	13µM*	/	/	-3%	?	-8%
CCCN(Cc1ccc(N(C)C)cc1)CC1CC1	-9%	/	-1%	7%	89µM*	-4%
SMILES	Epigenetic reg	PINK1 modulator	ClpP mod	RORg inh	Sfp inh	VP16 counter
COc1ccccc1-c1ccnc(-n2ncc(C(=O)NCc3cccnc3)c2C)n1	/	0%	/	/	/	/
Cn1c(=N)n(CC(=O)c2ccc(Br)cc2)c2ccccc21	/	0%	0%	/	/	/
O=C(Nc1nc(-c2cc(F)ccc2F)cs1)c1ccccn1	?	3%	/	0.1µM*	-2%	1.3µM*
O=C(NCc1ccc(F)cc1F)c1cc(COc2c(F)cccc2F)on1	0%	4%	18µM*	13%	0%	1%
O=C(Nc1ccc(F)cc1F)c1ccc(CN2CC(=O)N3CCCCC3C2=O)cc1 (centres undefined)	-2%	1%	2%	/	/	/
Cc1cc(C)nc(SCC(=O)Nc2ccc(Br)cn2)n1	2%	1%	-6%	-2%	3%	-1%
COc1ccc(-c2c3c(=O)n(C)c(=O)n(C)c3c3n2-c2ccccc2NC3c2ccco2)cc1 (centres undefined)	-4%	0%	4%	/	/	/
C=CCNC(=O)c1ccc2nc(-c3ccccc3)c(-c3ccccc3)nc2c1	4%	-4%	20µM*	15%	2%	1%
CC(=O)Nc1ccc(NC(=O)c2cc(CN3CCCC3)on2)cc1	0%	0%	0%	/	/	/
Cc1ccc(C)c(-c2csc(NC(=O)c3cnccn3)n2)c1	2%	12%	-19%	0.5µM*	-22%	1.3µM*
COC(=O)c1ccc(Cl)cc1NC(=O)NC(C)c1c(-n2cccc2)sc(C)c1C (centres undefined)	0%	1%	?	/	/	/
CN1CCN(C(=O)Nc2cccc3ccccc23)CC1	0%	6%[38.3 µM]	16µM*	1%	9%	-5%
COc1ccc(-c2ccc3nnc(SCC(=O)NCC4CCCO4)n3n2)cc1 (centres undefined)	/	0%	?	/	/	/
O=C(NCc1ccc(F)cc1)C(=O)Nc1nc(C23CC4CC(CC(C4)C2)C3)cs1	-1%	16%	-6%	5.6µM*	5%	4µM*
CN(C)c1ccc(/C=N/NC(=O)c2sccc2-n2cccc2)cc1	1%	2%	/	11µM*	-5%	?
Oc1ccc(-c2n[nH]c(=S)n2-c2ccc3c(c2)OCCO3)c(O)c1	-2%	-1%	0%	?	?	11%
Cc1cc2c(cc1S(=O)(=O)Nc1ccc(C(C)C)cc1)OCCN2C	0%	4%	-7%	/	/	/
Cc1ccc(NC(=O)C2CC(=O)N(c3ccc(OC(C)C)cc3)C2)cc1 (centres undefined)	-2%	-2%	1%	/	/	/
Cc1cccc(N2CCN(S(=O)(=O)c3cn(C)c(C)n3)CC2)c1C	-2%	-3%	-1%	/	/	/
COc1ccc(/C=C/C=C2\N=C(SC)SC2=O)cc1	0%	9%	1%	15%	45µM*	-1%
